Calls of active or inactive are those of the source. The calls were made as follows: active = hit-call score of the fitted dose curve at least 0.9, where 1 is the maximum; inactive = score below 0.9.
Experiments:
Conditions in all cases: mRNA level, 48 h; actives raise or lower the signal
HGF (gene 3082) = test: LTEA_HepaRG_HGF: Life Technologies and Expression Analysis (LTEA) Assay for Hepatocyte Growth Facto (HGF) using HepaRG (AID 2283505)
How it was run: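 HepaRG, 48 h dosing, 8-pt half-log series from 100 uM in 0.5% DMSO, duplicates. Readout: TaqMan qRT-PCR of HGF mRNA, housekeeping-normalized; bidirectional curve fit vs DMSO baseline.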

[1] = read-out: Insulin Like Growth Factor 1 (IGF1), IGF1 (gene 3479); test: LTEA_HepaRG_IGF1: Life Technologies and Expression Analysis (LTEA) Assay for Insulin Like Growth Factor 1 (IGF1) using HepaRG (AID 2283506)
How it was run: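 Differentiated human HepaRG cells were dosed for 48 h in serum-free induction medium with 0.5% DMSO, eight half-log concentrations up to 100 uM, in duplicate. IGF1 mRNA was quantified by qRT-PCR normalized to ACTB, GAPDH, POLR2A; bidirectional fitting versus DMSO.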

[2] = read-out: Intercellular Adhesion Molecule 1 (ICAM1), ICAM1 (gene 3383); test: LTEA_HepaRG_ICAM1: Life Technologies and Expression Analysis (LTEA) Assay for Intercellular Adhesion Molecule 1 (ICAM1) using HepaRG (AID 2283507)
How it was run: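 HepaRG, 48 h exposure, 8-pt half-log series from 100 uM, 0.5% DMSO vehicle, duplicates. Readout: TaqMan qRT-PCR mRNA, housekeeping-normalized (ACTB/GAPDH/POLR2A). Bidirectional curve fit vs DMSO baseline.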

[3] = read-out: Insulin-like growth factor-binding protein 1 (IGFBP1), IGFBP1 (gene 3484); test: LTEA_HepaRG_IGFBP1: Life Technologies and Expression Analysis (LTEA) Assay for Insulin-like growth factor-binding protein 1 (IGFBP1) using HepaRG (AID 2283508)
How it was run: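 qRT-PCR mRNA read-out (TaqMan, Fluidigm array), normalised to three housekeeping genes; HepaRG cells, 48 h exposure, 8-pt half-log series from 100 uM, 0.5% DMSO vehicle; bidirectional curve fit vs DMSO baseline.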

[4] = read-out: Potassium channel subfamily K member 1 (KCNK1), KCNK1 (gene 3775); test: LTEA_HepaRG_KCNK1: Life Technologies and Expression Analysis (LTEA) Assay for Potassium channel subfamily K member 1 (KCNK1) using HepaRG (AID 2283511)
How it was run: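 Differentiated human HepaRG cells in serum-free induction medium were exposed in duplicate for 48 h to 8 half-log concentrations up to 100 uM in 0.5% DMSO. KCNK1 mRNA was measured by TaqMan qRT-PCR, normalized to ACTB, GAPDH and POLR2A, and fitted bidirectionally versus DMSO.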

[5] = read-out: Keratin 19 (KRT19), KRT19 (gene 3880); test: LTEA_HepaRG_KRT19: Life Technologies and Expression Analysis (LTEA) Assay for Keratin 19 (KRT19) using HepaRG (AID 2283512)
How it was run: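 HepaRG, 48 h chemical exposure, 8-pt half-log CRC from 100 uM, 0.5% DMSO vehicle, duplicates. Readout: TaqMan qRT-PCR of KRT19 mRNA, housekeeping-normalized (ACTB/GAPDH/POLR2A). Bidirectional fit vs DMSO baseline.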

[6] = read-out: JUN Transcription Factor, JUN (gene 3725); test: LTEA_HepaRG_JUN: Life Technologies and Expression Analysis (LTEA) Assay for JUN Transcription Factor using HepaRG (AID 2283513)
How it was run: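 Differentiated HepaRG cells were exposed to chemicals for 48 h in serum-free induction medium, 8 concentrations from 100 uM in half-log steps, 0.5% DMSO vehicle, in duplicate. JUN mRNA was quantified by TaqMan qRT-PCR, normalized to ACTB, GAPDH, POLR2A.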

[7] = read-out: Lipase C (LIPC), LIPC (gene 3990); test: LTEA_HepaRG_LIPC: Life Technologies and Expression Analysis (LTEA) Assay for Lipase C (LIPC) using HepaRG (AID 2283514)
How it was run: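 Differentiated human HepaRG cells in serum-free induction medium were exposed in duplicate for 48 h to eight concentrations (top 100 uM, half-log steps, 0.5% DMSO). LIPC mRNA was quantified by TaqMan qRT-PCR, normalized to ACTB, GAPDH and POLR2A, with bidirectional fitting versus DMSO.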

[8] = read-out: MicroRNA 122 (MIR122), gene 406906; test: LTEA_HepaRG_MIR122: Life Technologies and Expression Analysis (LTEA) Assay for MicroRNA 122 (MIR122) using HepaRG (AID 2283516); also: the transcript read is the microRNA miR-122
How it was run: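 Differentiated human HepaRG cells were exposed 48 h in serum-free induction medium to eight half-log concentrations (top 100 uM, 0.5% DMSO). Transcript level was measured by TaqMan qRT-PCR, normalized to ACTB, GAPDH and POLR2A, and fitted bidirectionally versus DMSO.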

[9] = read-out: matrix metalloproteinase-10 (MMP10), MMP10 (gene 4319); test: LTEA_HepaRG_MMP10: Life Technologies and Expression Analysis (LTEA) Assay for matrix metalloproteinase-10 (MMP10) using HepaRG (AID 2283517)
How it was run: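 HepaRG, collagen I, ~100,000 cells/well; serum-free induction medium; 48 h exposure, duplicate, 8-pt half-log to 100 uM, 0.5% DMSO. Readout: TaqMan qRT-PCR, normalized to ACTB/GAPDH/POLR2A; bidirectional fit vs DMSO.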

MYC, MYC (gene 4609) = test: LTEA_HepaRG_MYC: Life Technologies and Expression Analysis (LTEA) Assay for MYC using HepaRG (AID 2283518)
How it was run: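 qRT-PCR read-out of MYC transcript (Fluidigm TaqMan, housekeeping-normalized) after 48 h chemical exposure of HepaRG cells; eight concentrations, top 100 uM, half-log steps. Bidirectional curve fitting against 0.5% DMSO vehicle baseline.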

[10] = read-out: matrix metalloproteinase-3 (MMP3), MMP3 (gene 4314); test: LTEA_HepaRG_MMP3: Life Technologies and Expression Analysis (LTEA) Assay for matrix metalloproteinase-3 (MMP3) using HepaRG (AID 2283519)
How it was run: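 Differentiated human HepaRG cells, plated 48 h on collagen I, were exposed in duplicate for 48 h in serum-free induction medium to eight half-log concentrations up to 100 uM in 0.5% DMSO. MMP3 mRNA was quantified by TaqMan qRT-PCR, normalised to ACTB, GAPDH and POLR2A.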

[11] = read-out: Paternally Expressed 10 (PEG10), PEG10 (gene 23089); test: LTEA_HepaRG_PEG10: Life Technologies and Expression Analysis (LTEA) Assay for Paternally Expressed 10 (PEG10) using HepaRG (AID 2283520)
How it was run: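 Differentiated HepaRG cells, plated 48 h then switched to serum-free induction medium, were exposed in duplicate for 48 h to eight half-log concentrations topping at 100 uM in 0.5% DMSO. PEG10 mRNA was quantified by TaqMan qRT-PCR, normalised to ACTB, GAPDH and POLR2A.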

[12] = read-out: Protein phosphatase 2A (PPP2R4), PTPA (gene 5524); test: LTEA_HepaRG_PPP2R4: Life Technologies and Expression Analysis (LTEA) Assay for Protein phosphatase 2A (PPP2R4) using HepaRG (AID 2283522)
How it was run: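 Differentiated HepaRG cells in serum-free induction medium were exposed in duplicate for 48 h to eight concentrations, top 100 uM with half-log dilutions, in 0.5% DMSO. PPP2R4 mRNA was quantified by TaqMan qRT-PCR, normalized to ACTB, GAPDH and POLR2A.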

[13] = read-out: Phosphatase and tensin (PTEN), PTEN (gene 5728); test: LTEA_HepaRG_PTEN: Life Technologies and Expression Analysis (LTEA) Assay for Phosphatase and tensin (PTEN) using HepaRG (AID 2283523)
How it was run: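 Differentiated human HepaRG cells, plated 48 h then switched to serum-free induction medium, were exposed in duplicate for 48 h to eight half-log concentrations up to 100 uM in 0.5% DMSO. PTEN mRNA measured by TaqMan qRT-PCR, normalized to ACTB/GAPDH/POLR2A, bidirectional fit versus DMSO.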

[14] = read-out: solute carrier (SLC22A1), SLC22A1 (gene 6580); test: LTEA_HepaRG_SLC22A1: Life Technologies and Expression Analysis (LTEA) Assay for solute carrier (SLC22A1) using HepaRG (AID 2283524)
How it was run: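 Human HepaRG cells were plated 48 h, switched to serum-free induction medium, then exposed in duplicate for 48 h to 8-point half-log series from 100 uM in 0.5% DMSO. SLC22A1 mRNA measured by qRT-PCR, normalized to ACTB/GAPDH/POLR2A, fitted bidirectionally versus DMSO.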

[15] = read-out: Interleukin 6 (IL6), IL6 (gene 3569); test: LTEA_HepaRG_IL6: Life Technologies and Expression Analysis (LTEA) Assay for Interleukin 6 (IL6) using HepaRG (AID 2283509)
How it was run: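 Differentiated human HepaRG cells, plated 48 h then switched to serum-free induction medium, were exposed in duplicate for 48 h to eight half-log concentrations up to 100 uM in 0.5% DMSO. IL6 mRNA measured by qRT-PCR, normalized to ACTB/GAPDH/POLR2A.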

[16] = read-out: Interleukin 6 Receptor (IL6R), IL6R (gene 3570); test: LTEA_HepaRG_IL6R: Life Technologies and Expression Analysis (LTEA) Assay for Interleukin 6 Receptor (IL6R) using HepaRG (AID 2283510)
How it was run: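 Differentiated human HepaRG cells, plated 48 h then switched to serum-free induction medium, were dosed in duplicate for 48 h at eight half-log concentrations up to 100 uM in 0.5% DMSO. IL6R mRNA quantified by qRT-PCR, normalized to ACTB/GAPDH/POLR2A; bidirectional fit versus DMSO.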

[17] = read-out: Nuclear factor NF-kappa-B p105 subunit (Homo sapiens) (UniProt P19838); test: LTEA_HepaRG_NFKB1: Life Technologies and Expression Analysis (LTEA) Assay for Nuclear Factor Kappa B Subunit 1 (NFKB1) using HepaRG (AID 2283521);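 also: TaqMan qRT-PCR transcript normalised to ACTB GAPDH and POLR2A housekeeping genes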
How it was run: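 Differentiated human HepaRG cells were exposed for 48 h in serum-free induction medium to eight concentrations (top 100 uM, half-log steps, 0.5% DMSO), in duplicate. NFKB1 mRNA was measured by TaqMan qRT-PCR, normalized to ACTB/GAPDH/POLR2A, and fitted bidirectionally against DMSO.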

Measured: AC50

Sequence of Nuclear factor NF-kappa-B p105 subunit (Homo sapiens) (P19838 whole entry, looked up): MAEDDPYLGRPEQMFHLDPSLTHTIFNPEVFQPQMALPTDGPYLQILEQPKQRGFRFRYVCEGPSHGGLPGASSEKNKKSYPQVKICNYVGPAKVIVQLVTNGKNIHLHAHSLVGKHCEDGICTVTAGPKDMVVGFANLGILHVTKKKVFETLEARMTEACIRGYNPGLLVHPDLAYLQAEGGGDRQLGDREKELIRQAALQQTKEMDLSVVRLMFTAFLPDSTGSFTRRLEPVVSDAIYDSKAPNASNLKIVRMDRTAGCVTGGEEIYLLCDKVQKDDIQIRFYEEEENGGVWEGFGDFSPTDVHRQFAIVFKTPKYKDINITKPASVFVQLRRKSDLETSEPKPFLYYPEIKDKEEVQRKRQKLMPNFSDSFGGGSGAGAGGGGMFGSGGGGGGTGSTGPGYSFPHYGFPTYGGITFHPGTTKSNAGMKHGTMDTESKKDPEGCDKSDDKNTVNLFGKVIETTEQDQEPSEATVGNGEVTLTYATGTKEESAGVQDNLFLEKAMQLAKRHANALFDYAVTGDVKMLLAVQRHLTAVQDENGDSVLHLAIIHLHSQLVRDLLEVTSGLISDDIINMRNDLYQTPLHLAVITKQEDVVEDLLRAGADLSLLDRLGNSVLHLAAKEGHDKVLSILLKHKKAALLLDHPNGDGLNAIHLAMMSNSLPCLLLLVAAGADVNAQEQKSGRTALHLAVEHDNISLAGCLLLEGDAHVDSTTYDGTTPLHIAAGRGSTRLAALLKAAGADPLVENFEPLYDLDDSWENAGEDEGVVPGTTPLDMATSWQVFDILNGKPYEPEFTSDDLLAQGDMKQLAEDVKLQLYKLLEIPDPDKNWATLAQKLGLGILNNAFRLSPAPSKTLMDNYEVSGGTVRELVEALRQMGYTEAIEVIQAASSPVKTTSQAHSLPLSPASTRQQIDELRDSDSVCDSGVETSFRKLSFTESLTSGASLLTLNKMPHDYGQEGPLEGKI

Cc1ccc(C)c(O)c1
not listed: [15] | [16] | [17]
inactive: all other assays above

Cn1cnc([N+](=O)[O-])c1Sc1ncnc2nc[nH]c12
active: [2] 3.59 µM | [3] 2.75 µM | [4] 4.15 µM | [5] 5.94 µM | [7] 17.7 µM | [8] 4.54 µM | MYC, MYC (gene 4609) 6.38 µM | [10] 1.9 µM | [11] 1.66 µM | [14] 16.1 µM
inactive: [1] | [15] | [16] | [6] | [9] | [17] | [12] | [13]

O=c1n(CC2CO2)c(=O)n(CC2CO2)c(=O)n1CC1CO1 (configuration not stated)
active: [15] 50 µM | [7] 71.5 µM
not listed: HGF (gene 3082)
inactive: all other assays above

— PubChem BioAssay (EPA / NIEHS)
